Measured values taken from PubChem BioAssay AID463190 (Sanford-Burnham Center for Chemical Genomics, 2010).
Out of some 330,000 compounds screened, about 7,300 (2.2%) were called active. For the sample, actives were picked, then their nearest neighbours and some compounds at random. Unmarked numbers belong to inactive results.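 How the source made its calls: active means inhibition of at least 40%; inactive means the rest.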

Assay: growth inhibitors of tim10-1 mutant yeast, primary screen, luminescence, uHTS (AID 463190);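 further: mutant grown at 25 °C; 0% = DMSO wells with yeast and 100% = wells holding no yeast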
Conditions: S. cerevisiae tim10-1 ts strain growth, BacTiter-Glo, 24 h; at 20 µM; stronger effect = higher value

SMILES | inhibition
CCOC(=O)c1c(-c2ccccc2)oc2cc(Br)c(O)cc12 | 48.2% (active)
Cn1c(Cc2cccs2)nnc1SCC(=O)Nc1ccccc1 | 10.8%
CCC(=O)c1ccc(OCC(=O)N(CC)CC2COc3ccccc3O2)cc1 (stereo unspecified) | 18.9%
O=C(N/N=C/c1cccnc1)c1ccc(NC(=O)c2ccc(F)cc2)cc1 | -1.83%
CCOC(=O)c1cc(C#N)c(N2CCCCC2)nc1-c1ccccc1 | -4.08%
CCOC(=O)C1Sc2[nH]c(=O)sc2C(c2ccc(Cl)cc2)C1C(=O)OCC (stereo unspecified) | 48.6% (active)
CN(CC(=O)O)C(=O)c1ccccc1 | -0.243%
CCN(CC(=O)NCc1ccco1)S(=O)(=O)c1ccc(F)cc1 | -17.2%
Cc1cc(C)n(Cc2cnc(N3CCOCC3)s2)n1 | 10.6%
CCOc1ccc(NC(=O)C2CC(=O)N=C(N)S2)cc1 (stereo unspecified) | 3.69%
COc1ccc(C(=O)OCC(=O)NCC2CCCO2)cc1[N+](=O)[O-] (stereo unspecified) | -1.22%
CCN(Cc1ccncc1)C(=O)CCc1ccccc1 | -0.112%
O=S(=O)(c1ccc(Br)cc1)c1nc(-c2ccccc2)oc1N1CCOCC1 | 19.8%
O=C(ON=C1CCN(S(=O)(=O)c2ccccc2)CC1)c1ccc(Cl)cc1 | 65.8% (active)
COc1cc(Cl)c(C)cc1NC(=O)[C@@H]1CCCN1C(=O)c1cccs1 | 31.3%
COC(=O)c1c(-c2cccs2)csc1NC(=O)CSc1ncnc2sc(C)c(C)c12 | 17.6%
COc1ccc2nc(Nc3nc4cc5c(cc4s3)OCCO5)sc2c1 | 47.7% (active)
CCOC(=O)C1=C(CSc2nccn2C)NC(=O)NC1c1ccc(OC)cc1 (stereo unspecified) | 15.6%
COc1ccc(-c2nnc(SCC(=O)NC3CCCCC3)o2)cc1OC | 17%
CCOc1cc(-c2conc2N)cc(OCC)c1OCC | 41.9% (active)
O=C(C(=O)N1CCc2ccccc2C1)c1c[nH]c2ccccc12 | 40.7% (active)
CN1c2ccccc2-c2nc3ccccc3n2C1c1ccco1 (stereo unspecified) | 42.1% (active)
COc1ccc([N+](=O)[O-])cc1-c1nc2ccccc2nc1-c1ccccc1 | 38.3%
CC(C)CNC(=S)Nc1ccc(F)cc1 | 0.34%

SMILES | inhibition
S=c1ccc2ccccc2[nH]1 | 8.36%
CCCc1cc(C(=O)Nc2ccc(Cl)cn2)cs1 | 27.7%
CCOc1ccccc1Oc1cn[nH]c1-c1ccc(OC)cc1O | -13%
O=C(COC(=O)C1CCCO1)Nc1nc(-c2ccc(F)cc2)cs1 (stereo unspecified) | 5.58%
O=C(Nc1ccc2cn[nH]c2c1)c1ccc(S(=O)(=O)N2CCOCC2)cc1 | -2.72%
CCOC(=O)C1=C(C)c2ccccc2OC1C(=O)OCC (stereo unspecified) | 9.8%
COc1ccc(/C=C2\SC(=O)N(CCC(=O)NC3CCS(=O)(=O)C3)C2=O)cc1 (stereo unspecified) | -0.597%
Cn1nnnc1SCC(=O)NNC(=O)c1ccc(Br)cc1 | 0.63%
O=C(N/N=C\c1cccc(Br)c1)c1ccccc1-n1cccc1 | 57.6% (active)
O=C(NCCc1ccccc1)C1CCC(Cn2c(=O)c3ccccc3n(Cc3cccnc3)c2=O)CC1 (stereo unspecified) | 15.4%
COc1ccc(-c2cc(C)nc3nc(N)nn23)cc1 | 10.4%
CCc1ccc(-c2cc3c(=O)n(CC(=O)NCCCN4CCN(Cc5ccccc5)CC4)nc(C)n3n2)cc1 | 43.7% (active)
COc1cccc(-c2nn(C)c3sc(C(=O)N4CCN(c5ccccc5)CC4)cc23)c1 | 24.7%
Cn1nc(C(C)(C)C)c([N+](=O)[O-])c1C(N)=O | -18.4%
COc1cccc(NC(=S)N(CCc2c(C)[nH]c3ccccc23)Cc2ccco2)c1 | 32.4%
COc1ccc2nc(N3CCN(C(=O)c4ccc([N+](=O)[O-])o4)CC3)sc2c1 | 42.2% (active)
C/C(=N\NC(=O)CNc1cccc2ccccc12)c1ccc(Br)s1 | 41.9% (active)
C/C(=N/NC(=O)c1cc(Cl)ccc1O)C12CC3CC(CC(C3)C1)C2 | 50.7% (active)
Cc1ccc(CNC(=O)Cc2cn(C)c3ccccc23)cc1 | 27.3%
Cc1cc(Nc2ccccc2)n(CCC#N)n1 | -11.5%
Cc1ccnc(SCCn2c(N(C)Cc3ccccc3)nc3c2c(=O)n(C)c(=O)n3C)n1 | 30%
COc1cc(SC)ccc1C(=O)NNC(=O)C1COc2ccccc2O1 (stereo unspecified) | 5.41%
CC(=O)O[C@H]1c2ccccc2-c2ccccc2[C@@H]1OC(C)=O | 4.4%
O=C(Nc1nnc(SCc2c(Cl)cccc2Cl)s1)C1CCCO1 (stereo unspecified) | 42.5% (active)

SMILES | inhibition
CC(OC(=O)c1ccc(S(=O)(=O)N2CCOCC2)cc1)c1ccccc1 (stereo unspecified) | 23.8%
CCc1ccc2oc(-c3ccc(N)cc3)nc2c1 | 41.3% (active)
O=C(OCC(=O)N1CCN(c2ccccc2)CC1)c1ccc([N+](=O)[O-])s1 | 11.9%
COc1cc(C(=O)N(C)Cc2cccc(OC)c2OC)ccc1OCC(=O)Nc1cccc(C(F)(F)F)c1 | 20.8%
O=C(CCNC(=O)c1ccc(Br)cc1)NCCCc1ccccc1 | 7.38%
N/C(=N\OC(=O)Nc1ccc(Cl)c(Cl)c1)c1ncc(C(F)(F)F)cc1Cl | 49.2% (active)
Cn1c(-c2sccc2OCc2cccc(C(F)(F)F)c2)n[nH]c1=S | 43.5% (active)
O=S(=O)(c1ccc(-c2ccno2)s1)N1CCCCC1 | 9.27%
COC(=O)c1cccc(N(C(=O)c2ccco2)C(C(=O)NC2CCCC2)c2ccco2)c1 (stereo unspecified) | 3.43%
O=C(c1ccco1)N1CCN(C(=O)c2cc(-c3ccccc3F)no2)CC1 | 26%
COc1ccc(C(=O)Nc2nc(-c3ccc(OC)cc3)c(-c3ccc([N+](=O)[O-])cc3)s2)cc1 | 14.1%
Cc1ccc(/C(N)=N/OC(=O)COc2ccc(Cl)c(C)c2)cc1 | 41.2% (active)
CC(=O)Nc1ccc(C(=O)NNC(=O)CCCCC(=O)NNC(=O)c2ccc(NC(C)=O)cc2)cc1 | 10.6%
Cc1nc(-c2ccc(Cl)cc2)sc1C(=O)NN | -3.83%
O=C(CC1NCCc2ccccc21)Nc1cccc(Cl)c1 (stereo unspecified) | 34.9%
CN(CC(=O)NCCc1ccc(S(N)(=O)=O)cc1)CC(=O)Nc1ccc(F)c(F)c1F | 0.849%
O=C(Nc1ccncc1)c1ccccc1[N+](=O)[O-] | 0.557%
COC(=O)c1ccccc1NC(=O)Cc1ccccc1OC | 10.2%
CCCCn1c(=S)[nH]c2cc(S(=O)(=O)N3CCCCC3)ccc21 | 19.1%
CN(Cc1cccs1)C(=O)Cc1c[nH]c2ccccc12 | 14.6%
O=C1CCc2cc(S(=O)(=O)Nc3ccc(C(F)(F)F)cc3)cc3c2N1CC3 | 4.21%
CCc1[nH]nc(C(=O)N2CCCC(CO)(Cc3ccc(F)cc3F)C2)c1C (stereo unspecified) | 24.1%
CN1CCN(S(=O)(=O)c2ccc(N3CCN(S(=O)(=O)c4cccs4)CC3)nc2)CC1 | -3.27%
COc1ccccc1CSc1ncc(-c2ccc([N+](=O)[O-])cc2)[nH]1 | 44.7% (active)

SMILES | inhibition
COc1ccc(CNC(=O)CCn2cccc2)cc1 | 9.29%
CN(C)S(=O)(=O)c1ccc(C(=O)NCC2(N3CCOCC3)CCCCC2)cc1 | -9.36%
COc1ccc2[nH]c3c(c2c1)CCN1C(=O)C(CC(=O)NCc2cccc(C(F)(F)F)c2)C[C@H](C(=O)N2CCOCC2)[C@@]31C (stereo partly specified) | 11%
CN1C(=O)C2(OCCCO2)c2cc(Cl)ccc21 | -14.9%
COC(=O)/C=C/C(=O)NCc1ccco1 | -3.84%
COc1cc(/C=N/NC(=O)c2ccc(N3CCCC3=O)cc2)ccc1O | 13.5%
Cc1[nH]c(=O)c(C(=O)/C=C/c2ccccc2)c2c1CCCC2 | 46.1% (active)
COc1ccc(Cc2nnc(NC(=O)c3cc(OC)c(OC)c(OC)c3)s2)cc1OC | 8.1%
Oc1c(C(c2ccccn2)N2CCOCC2)ccc2cccnc12 (stereo unspecified) | 43.7% (active)
CC(=O)C1=C(O)C(=O)N(c2cccnc2)C1c1ccc([N+](=O)[O-])cc1 (stereo unspecified) | 0.316%
CN(C)N1C(N)=C(C#N)C(c2ccc(Br)cc2)C2=C1CCCC2=O (stereo unspecified) | 43.6% (active)
O=C(CSc1ccc(C(F)(F)F)cc1[N+](=O)[O-])NCCOc1ccccc1 | 8.09%
O=C(CNC(=O)c1ccccc1)NCC(=O)OCc1ccc(Cl)cc1 | -23.2%
O=C(NC1CCCCCC1)c1cccnc1Sc1ccc(Cl)cc1 | 17.4%
Cc1cc(C)cc(C(=O)NC(=S)Nc2ccc3[nH]c(=O)[nH]c3c2)c1 | 12.4%
O=C(O)C1C2C=CC(O2)C1C(=O)NCCc1cccc(Cl)c1 (stereo unspecified) | -10.4%
O=C(C1CCCO1)N(c1ccc(F)cc1)C1C=CS(=O)(=O)C1 (stereo unspecified) | 5.92%
C/C(=N/NC(=S)Nc1ccccc1)c1ccc2c(c1)OCO2 | 36.6%
CCOc1ccc(C2=CC(c3ccccc3)n3ncnc3N2)cc1 (stereo unspecified) | 25.5%
Cc1ccc(NCc2n[nH]c(=S)n2-c2ccccc2)cc1Cl | 23%
CCOC(=O)C1=C(C)NC(=O)N(C(C)=O)C1c1ccc(Cl)cc1 (stereo unspecified) | 26.5%
COc1ccc(CCNC(=O)C(=O)Nc2ccc3nc4n(c(=O)c3c2)CCCCC4)cc1OC | 9.06%
Cc1ccc(NS(=O)(=O)c2ccc(-c3ccc(=O)[nH]n3)o2)c(C)c1 | 1.41%
CCS(=O)(=O)N1CCC(N2CCN(c3ccccc3)CC2)CC1 | 4.85%
